Assay results taken from the supplement of paper PMC9399229.
Structures can show the parent of a compound that is named as a salt. Over roughly 1,900 compounds, “relative cell viability (CellTiter-Glo), compound plus cabozantinib, relative to the cabozantinib arm (arm median 1.05; reference not stated)” has its median near 1.1; the lowest 2% begin near 0.15. The sample as a whole holds a higher share of the lowest values than the screen did.

System: Hep3B
Assay: relative cell viability (CellTiter-Glo), compound plus cabozantinib, relative to the cabozantinib arm (arm median 1.05; reference not stated) (fraction); higher = more viable cells (less growth inhibition)
Details: cabozantinib 2 µM; 4 days

In order of falling relative cell viability:
1. CO[C@H]1C[C@@H]2CC[C@@H](C)[C@@](O)(O2)C(=O)C(=O)N2CCCC[C@H]2C(=O)O[C@H]([C@H](C)C[C@@H]2CC[C@@H](OP(C)(C)=O)[C@H](OC)C2)CC(=O)[C@H](C)/C=C(\C)[C@@H](O)[C@@H](OC)C(=O)[C@H](C)C[C@H](C)/C=C/C=C/C=C/1C [Ridaforolimus (Deforolimus, MK-8669)]  1.3
2. COc1nc(C)cnc1NS(=O)(=O)c1cccnc1-c1ccc(-c2nnco2)cc1 [Zibotentan (ZD4054)]  1.22
3. C[C@H](NCc1ccc(OCc2cccc(F)c2)cc1)C(N)=O [Safinamide Mesylate]  1.22
4. C[C@H]1O[C@H](O[C@H]2[C@H](O)[C@@H](O)[C@@H](O[C@H]3[C@H](O)[C@@H](O)C(O)O[C@@H]3CO)O[C@@H]2CO)[C@H](O)[C@@H](O)[C@@H]1N[C@H]1C=C(CO)[C@@H](O)[C@H](O)[C@H]1O (stereo partly drawn) [Acarbose]  1.21
5. CN1CCc2c(c3ccccc3n2Cc2ccc(C(=O)NO)cc2)C1 [Tubastatin A]  1.16
6. CC(C)(F)C[C@H](N[C@@H](c1ccc(-c2ccc(S(C)(=O)=O)cc2)cc1)C(F)(F)F)C(=O)NC1(C#N)CC1 [Odanacatib (MK-0822)]  1.15
7. Cc1onc(-c2ccccc2Cl)c1C(=O)N[C@@H]1C(=O)N2[C@@H]1SC(C)(C)[C@@H]2C(=O)O [Cloxacillin Sodium]  1.1
8. CC[C@H](C)C[C@H](C)CCCCCCCCC(=O)N[C@H]1C[C@@H](O)[C@@H](NCCN)NC(=O)[C@@H]2[C@@H](O)CCN2C(=O)[C@H]([C@H](O)CCN)NC(=O)[C@H]([C@H](O)[C@@H](O)c2ccc(O)cc2)NC(=O)[C@@H]2C[C@@H](O)CN2C(=O)[C@H]([C@@H](C)O)NC1=O [Caspofungin Acetate]  1.1
9. FC(F)(F)c1ccc(CNc2ccc(Cc3c[nH]c4ncc(Cl)cc34)cn2)cn1 [Pexidartinib (PLX3397)]  1.07
10. CC(=O)Nc1ccccc1 [Acetanilide]  1.07
11. CC1=CC(=O)c2ccccc2C1=O [Menadione]  1.05
12. Nc1ncnc2n[nH]c(Nc3ccc(F)cc3)c12  1.05
13. Cc1ccc(NC(=O)c2ccc(CN3CC[C@H](N(C)C)C3)c(C(F)(F)F)c2)cc1Nc1nccc(-c2cncnc2)n1 [Bafetinib (INNO-406)]  1.05
14. O=C1c2cccc(O)c2C(=O)c2c(O)cc(CO)cc21 [Aloe-emodin]  1.04
15. CN1CCc2c(c3ccccc3n2Cc2ccc(C(=O)NO)cc2)C1 [Tubastatin A HCl]  1.01
16. COC(=O)N[C@H](C(=O)N1CC2(CC2)C[C@H]1c1nc(-c2ccc3c(c2)C(F)(F)c2cc(-c4ccc5[nH]c([C@@H]6[C@H]7CC[C@H](C7)N6C(=O)[C@@H](NC(=O)OC)C(C)C)nc5c4)ccc2-3)c[nH]1)C(C)C [Ledipasvir (GS5885)]  1
17. C=C1CC[C@H](O)C/C1=C/C=C1\CCC[C@]2(C)[C@@H]([C@H](C)CCCC(C)(C)O)CC[C@@H]12 [Calcifediol]  0.993
18. CN/C(=N\CCSCc1nc[nH]c1C)NC#N [Cimetidine]  0.986
19. OC[C@H]1O[C@@H](OCCc2ccc(O)cc2)[C@H](O)[C@@H](O)[C@@H]1O [Salidroside]  0.974
20. C[C@H]1COC2=C1C(=O)C(=O)c1c2ccc2c1CCCC2(C)C [Cryptotanshinone]  0.918
21. COc1cc(C(=O)NS(=O)(=O)c2ccccc2C)ccc1Cc1cn(C)c2ccc(NC(=O)OC3CCCC3)cc12 [Zafirlukast]  0.9
22. C=CC(=O)Nc1cccc(Nc2nc(Nc3ccc(N4CCN(C(C)=O)CC4)cc3OC)ncc2C(F)(F)F)c1  0.831
23. Cc1ccc(C(=O)Nc2ccc(CN3CCN(C)CC3)c(C(F)(F)F)c2)cc1C#Cc1cnc2[nH]ncc2c1  0.279
24. COc1cccc2c1C(=O)c1c(O)c3c(c(O)c1C2=O)C[C@@](O)(C(=O)CO)C[C@@H]3O[C@H]1C[C@H](N)[C@H](O[C@@H]2CCCCO2)[C@H](C)O1 [Pirarubicin]  0.178
25. Cc1ccc(C(=O)Nc2ccc(CN3CCN(C)CC3)c(C(F)(F)F)c2)cc1C#Cc1cnc2cccnn12  0.127
26. Cn1cc(CNCC2CCN(c3ncc(C(=O)NO)cn3)CC2)c2ccccc21  0.121
27. COc1cccc2c1C(=O)c1c(O)c3c(c(O)c1C2=O)C[C@@](O)(C(=O)CO)C[C@@H]3O[C@H]1C[C@H](N)[C@H](O)[C@H](C)O1 [Doxorubicin (Adriamycin)]  0.111
28. C[C@H]1O[C@@H](O[C@H]2[C@@H](O)C[C@H](O[C@H]3[C@@H](O)C[C@H](O[C@H]4CC[C@@]5(C)[C@H](CC[C@@H]6[C@@H]5C[C@@H](O)[C@]5(C)[C@@H](C7=CC(=O)OC7)CC[C@]65O)C4)O[C@@H]3C)O[C@@H]2C)C[C@H](O)[C@@H]1O [Digoxin]  0.0999
29. CC(C)(C)C(=O)Nc1ccc2c(c1)C(=O)C(=O)c1ccccc1-2  0.0959
30. C/C(=N\NC(=S)N1CCC1)c1ccccn1  0.0579
31. COc1cccc2c1C(=O)c1c(O)c3c(c(O)c1C2=O)C[C@@](O)(C(C)=O)C[C@@H]3O[C@H]1C[C@H](N)[C@H](O)[C@H](C)O1 [Daunorubicin HCl]  0.0514
32. COc1cccc2c1C(=O)c1c(O)c3c(c(O)c1C2=O)C[C@@](O)(C(=O)CO)C[C@@H]3O[C@H]1C[C@H](N)[C@@H](O)[C@H](C)O1 [Epirubicin HCl]  0.045
33. O=C1c2c(O)ccc(O)c2C(=O)c2c(NCCNCCO)ccc(NCCNCCO)c21 [Mitoxantrone]  0.0306
